Laboratory results from PubChem BioAssay (NCI).
Compounds without any hit were thinned out: in the full panel of roughly 83,000, 20% have a hit.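 Results are percent growth after 48 hours of single-concentration exposure. 100 means growth as in untreated cells, lower positive values show inhibition; negative values down to -100 show cell death.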 Activity calls are given as the source filed them. The calls were made as follows: active = growth percent below 10; inactive = the rest.

What follows are compounds tested on A549/ATCC NSCLC (assay: NCI-60 one-dose screen, 48 h (100 = growth as untreated, 0 = no growth, -100 = all killed)). Conditions: 10 µM unless noted.
For `CCNC(=O)Oc1ccc(/C(=C(/C)Cc2ccc(OC)cc2)c2ccc(OCCN3CCCCC3)cc2)cc1`, the growth was 62% (inactive). With `COC(=O)C(Cc1ccccc1)NC(=O)c1ccc(NC(=O)c2[nH]c(C)c(Cl)c2Cl)c(OC(C)C)c1` (stereo not given) the growth was 6.57% (active). `Cc1ccc(S(=O)(=O)Oc2ccc3sc4cccc(NCCN(C)C)c4c(=O)c3c2)cc1` was tested, and the growth was -74.1% (active). In the case of `O=C(Nc1ncccc1OCc1ccccc1)NC1CCCCCC1`, the growth is reported as 97.8% (inactive). In the case of `CCNc1nc(O)c(/C=C2\C=Nc3ncccc32)s1`, the growth is reported as 11.1% (inactive). For `Ic1ccccc1I`, the growth was 98.5% (inactive). With `CC1=C2[C@@H](CC1)[C@]1(C)O[C@@](C3CCCCC3)(C[C@H]1OC(=O)CO)[C@H]2OC(=O)/C=C/c1ccccc1` the growth was 63.1% (inactive). For `Cc1ccc(-c2csc(NC(=O)c3ccccc3CN3C(=O)c4ccccc4C3=O)n2)cc1`, the growth was 86.4% (inactive). With `Oc1c(CN2CCCC2)cc(CSCc2ccccc2)c2cccnc12` the growth was 9.29% (active). `Cc1ccc(-c2nc(SCc3nc4cc(Cl)c(Cl)cc4[nH]3)[nH]c(=O)c2C#N)cc1` was tested, and the growth was 93.1% (inactive). For `CC/C=C\CCC/C=C1/C(=O)C=C[C@@H]1C/C=C\CCCC(=O)OC`, the growth was 79% (inactive). For `C=C1C(=O)O[C@H]2[C@H]1CC/C(Cn1cc(CCC)nn1)=C\CC[C@@]1(C)O[C@@H]21`, the growth was 68.2% (inactive). With `CN(C)CCCC1(c2ccc(F)cc2)OCc2cc(-c3ccc4cc[nH]c4c3)ccc21` (stereo not given) the growth was 49.1% (inactive). With `COc1ccc(CCN(CC(=O)N(CC(N)=O)C2CCC[C@@H]2OCc2ccccc2)C(=O)CN(C(=O)CN(CCc2ccc(Cl)cc2)C(=O)CN(C(=O)CN(C)Cc2ccccc2F)[C@H](C)C2CCCCC2)[C@H](C)C2CCCCC2)cc1OC` (stereo not given in full) the growth was 23.4% (inactive). With `COc1ccc(C(=O)Cn2c(C(=O)c3ccc(Cl)cc3)nc3ccccc32)cc1` the growth was 68.1% (inactive). In the case of `O=C1/C(=C/c2ccccc2F)CN(C(=O)C(Cl)Cl)C/C1=C\c1ccccc1F`, the growth is reported as -2.28% (active). `CCOC(=O)C1=C(C)C(Cl)=N/C1=C\c1[nH]c(Cl)c(C)c1C(=O)OCC` was tested, and the growth was 78% (inactive). `COc1ccc(/C=C/C(c2cc(OC)c(OC)c(OC)c2)n2cncn2)cc1` (stereo not given) was tested, and the growth was 35.5% (inactive). `CCN1C(=O)N(CC)C2C1NC(=S)N2/N=C/c1ccc(C(F)(F)F)cc1` (stereo not given) was tested, and the growth was 39.8% (inactive). For `C[C@H](CCCC(=O)NCC#CCN1CCN(C)CC1)[C@H]1CC[C@H]2[C@@H]3CC[C@@H]4CC(=O)CC[C@]4(C)[C@H]3CC[C@]12C`, the growth was 95.7% (inactive). In the case of `Fc1cccc(-c2ccc3c(c2)C2(CCNCC2)CN3)c1`, the growth is reported as 99.9% (inactive). In the case of `CCN1C(=O)N(CC)C2Nn3c(s/c(=C\c4ccccc4Br)c3=O)=NC21` (stereo not given), the growth is reported as 12.7% (inactive). `O=C(NCc1cccc(CNC(=O)Nc2nc3ccccc3[nH]2)c1)Nc1nc2ccccc2[nH]1` was tested, and the growth was -42.5% (active). For `O=C1Nc2ccccc2/C1=C\c1c[nH]c2ccc(Br)cc12`, the growth was 73.5% (inactive). For `COc1cc(C2C(C(=O)OCc3ccccc3)=C(C)NC(C)=C2C(=O)OCc2ccccc2)cc(OC)c1OC`, the growth was 23.4% (inactive). In the case of `CCn1cc(CNc2ccc(C(=O)Nc3cc4cc(OC)c(OC)cc4c(C)n3)cc2)cn1`, the growth is reported as 48.1% (inactive). `COc1cc(/C=C/C(=O)/C=C(O)/C=C/c2ccc(OC(=O)C34CC5CC(CC(C5)C3)C4)c(OC)c2)ccc1OC(=O)C12CC3CC(CC(C3)C1)C2` was tested, and the growth was 103% (inactive). For `COc1ccc(C2=CN3CC=CC3CC2=O)cc1` (stereo not given), the growth was 87.4% (inactive). With `C=C(C)[C@@H]1CCC[C@]2(C(=O)O)CC[C@]3(C)[C@@H](CC[C@@H]4[C@@]5(C)C/C(=C/c6ccncc6)C(=O)C(C)(C)[C@@H]5CC[C@]43C)[C@@H]12` the growth was 16.3% (inactive). In the case of `FC(F)(F)c1ccc(Cn2cc(CSc3nc4ccccc4s3)nn2)cc1`, the growth is reported as 90.1% (inactive). For `CCCn1nc(C(=O)N(C)Cc2ccccc2)c2c1CCC(N1CCc3ccccc31)C2` (stereo not given), the growth was 93% (inactive). In the case of `CCN1C(=O)N(CC)C2C1NN=c1s/c(=C\c3cnc(C)n3C)c(=O)n12` (stereo not given), the growth is reported as 15.8% (inactive). In the case of `CCOC(=O)c1c(C)nc2ccccc2c1/C=C/c1ccccc1`, the growth is reported as 57.1% (inactive). For `CN1CCN(C(=S)SCCCCOc2cc(=O)oc3ccccc23)CC1`, the growth was 84.5% (inactive). For `Nc1nc(N)c2c(n1)NC(c1cccc(Nc3ccnc4cc(C(F)(F)F)ccc34)c1)CC(c1ccc(Br)cc1)=N2` (stereo not given), the growth was 45.9% (inactive). `O=C(Nc1ccc(Cl)cc1)Oc1c(Cl)c(Cl)c(Cl)c(Cl)c1Cl` was tested, and the growth was 93.3% (inactive). For `CC(=O)/C(=C/c1ccc([N+](=O)[O-])cc1)C(=O)c1ccccc1`, the growth was 83.6% (inactive). In the case of `Cc1cccc(N2CCC(=O)NC2=S)c1`, the growth is reported as 99.1% (inactive). In the case of `Cc1ccc(S(=O)(=O)OCCCOS(=O)(=O)c2ccc(C)cc2)cc1`, the growth is reported as 93.4% (inactive). In the case of `CCOC(=O)c1c(C)nc2c(c1N)CC(=O)N2Cc1ccc(OC)cc1`, the growth is reported as 25.8% (inactive).
